# Source: PubChem
# proKLK7 act – activates the human kallikrein-7 zymogen | purified proKLK7, EDANS-DABCYL substrate fluorescence; 100% is mature enzyme control, 0% vehicle | activation, % at 7 µM | 370,000 tested, 0.9% active | AID 652039;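 active = activation above the mean of all tested compounds plus 3 SD, computed per campaign excluding outliers beyond control limits, cut at about 13% in these data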
# ADAM10 inh – inhibitors of human ADAM10; recombinant ADAM10, EDANS/DABCYL FRET peptide cleavage, 3 h; O14672; inhibition, % at 7 µM; 370,000 tested, 0.62% active;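 active = inhibition above a per-campaign cutoff equal to the mean of compounds falling between control-based bounds plus 3 SD, cut at about 20% in these data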;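 also: 0% = DMSO wells while the 100% control is not disclosed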
# Target sequence (O14672 214-748 limits assumed): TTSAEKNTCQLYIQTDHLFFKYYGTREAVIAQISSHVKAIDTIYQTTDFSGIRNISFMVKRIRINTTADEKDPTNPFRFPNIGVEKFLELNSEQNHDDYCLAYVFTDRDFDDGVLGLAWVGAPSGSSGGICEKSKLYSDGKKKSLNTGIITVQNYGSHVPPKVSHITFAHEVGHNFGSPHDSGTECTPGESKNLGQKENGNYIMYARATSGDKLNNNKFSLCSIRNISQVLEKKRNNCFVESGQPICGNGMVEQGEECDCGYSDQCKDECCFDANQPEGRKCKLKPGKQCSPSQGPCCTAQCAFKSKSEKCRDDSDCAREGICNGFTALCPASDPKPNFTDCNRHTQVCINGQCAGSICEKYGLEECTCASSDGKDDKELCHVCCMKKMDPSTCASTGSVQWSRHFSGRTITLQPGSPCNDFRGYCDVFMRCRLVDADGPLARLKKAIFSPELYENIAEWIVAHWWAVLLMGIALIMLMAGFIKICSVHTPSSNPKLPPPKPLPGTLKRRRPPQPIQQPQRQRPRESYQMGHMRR
# PLCg1 inh – inhibitors of human phospholipase C gamma1; P19174; purified PLC-gamma1, fluorogenic substrate, fluorescence; inhibition, % at 12.2 µM; 370,000 tested, 0.84% active; in the data active = inhibition above about 9.5%
# PLC-beta3 inh – blocks human PLC-beta3 enzyme activity; Purified PLC-beta3, fluorogenic substrate, fluorescence; inhibition, % at 12.2 µM; 370,000 tested, 0.18% active; AID 720704; in the data active = inhibition above about 11%;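 also: 0% = median of compound wells on plate and 100% = full blocker control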
# ADAM17 inh – inhibitors of human ADAM17; recombinant ADAM17, EDANS/DABCYL FRET peptide cleavage; inhibition, % at 6.95 µM; 370,000 tested, 0.83% active; AID 720648;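 active = inhibition above the mean of compounds lying between control limits plus 3 SD, set per campaign, cut at about 8.5% in these data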;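 also: 0% = DMSO-only wells as the low control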
# ADAM10 counter – counter-screen for ADAM17 exosite inhibitors: inhibitors of human ADAM10; shares compounds with ADAM17 inh; recombinant ADAM10, EDANS/DABCYL FRET peptide cleavage, 3 h; inhibition, % at 6.95 µM; 2,900 tested, 47% active;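 active = mean inhibition over the triplicate runs exceeds the activity threshold set in the earlier primary screen, cut at about 20% in these data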;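 also: 0% = DMSO wells and 100% = marimastat wells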
# ADAM17 confirm – confirmation of inhibitors of human ADAM17. shares compounds with ADAM17 inh. recombinant ADAM17, EDANS/DABCYL QFRET peptide cleavage. inhibition, % at 6.95 µM. 2,900 tested, 65% active;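 active = mean inhibition across replicates above the hit cutoff set in the primary screen, cut at about 8.5% in these data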;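 also: 0% = DMSO wells and 100% = marimastat wells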
# An asterisk follows results filed as active; i = inactive; . = no result shown. Compounds with a hit are over-represented: about 2.9% of the library has one in this group of screens.
SMILES,proKLK7 act,ADAM10 inh,PLCg1 inh,PLC-beta3 inh,ADAM17 inh,ADAM10 counter,ADAM17 confirm
CCCN1CCN(CCCNC(=O)C(CC)n2nc(C)c3sc4ccccc4c3c2=O)CC1 (stereo unspecified),0,-20,1,-10,-9,.,.
COc1ccc(CN2C(=O)NC3(CCCC3)C2=O)cc1F,0,-6,-1,0,-4,.,.
Cc1cccc(OCCC(=O)Nc2ccc(C)c(S(=O)(=O)N3CCCCC3)c2)c1,1,26*,-2,2,14*,36*,18*
C=CCN(CC=C)C(=O)C(=O)c1cc(C)n(-c2ccc([N+](=O)[O-])cc2)c1C,0,11,3,4,-1,.,.
CC(C)(C)OC(=O)NCCCC[C@H](NC(=O)c1nc[nH]c1C(=O)NCc1ccccc1)C(=O)OC(C)(C)C,0,17,3,2,9.2*,35*,20*
O=C(COC(=O)/C=C/c1ccc(OC(F)F)cc1)Nc1ccc(S(=O)(=O)N2CCCC2)cc1,1,18,-1,1,9.8*,18,13*
CCOCCCn1c(=NC(C)=O)c(C(=O)OCC)cc2c(=O)n3ccccc3nc21,2,-159,-17,-30,-35,.,.
O=C(NCCC1=CCCCC1)C(=O)NCC1OCCCN1S(=O)(=O)c1ccccc1 (stereo unspecified),1,6,2,1,2,.,.
c1nc(NCC2CCCO2)c2cc(-c3ccc4c(c3)OCO4)ccc2n1 (stereo unspecified),.,-95,-159,-208,-30,.,.
CCCn1nc(NC(=O)c2ccco2)c2cc3ccc(C)cc3nc21,-188,-171,-457,i,-61,.,.
CCOc1cc2[nH]c(=O)n(CCCN3CCCC3=O)c(=O)c2cc1OCC,-1,-96,-4,-4,-23,.,.
O=C(NC(=S)Nc1ccc2c(c1)OCCO2)c1cccc2ccccc12,0,19,4,4,11*,18,11*
COc1ccc(NC(=O)CC(C)(C)C)c([N+](=O)[O-])c1,0,1,-1,5,-1,.,.
Cn1c(SCC(=O)NNC(=O)c2ccccc2)nnc1C1CC1,0,-4,4,3,4,.,.
COC(=O)c1cc(=O)cc(C(=O)OC)o1,0,9,8,9,8.7*,-11,-1
CCN1C(=O)[C@H]2[C@@H](c3ccc(-c4ccc(C(C)=O)cc4)cc3)N3CCC[C@@]3(C(=O)OC)[C@H]2C1=O,1,16,-2,-3,9.7*,-9,0
COc1ccc(S(=O)(=O)Nc2cccc3c2O[C@H](CN(C)C(=O)Nc2ccc(C(F)(F)F)cc2)[C@@H](C)CN([C@H](C)CO)C3=O)cc1,0,21*,9.9*,5,16*,21*,14*
CC(C)Cc1cc(C(=O)Nc2cccc(O)c2)no1,0,-4,1,-4,-4,.,.
Cc1ccc(S(=O)(=O)Nc2cc(Cl)c(O)c3ncccc23)cc1,5,11,-9,-15,14*,8,17*
Cc1ccc2nc(-c3cccc(Cl)c3)c(Cc3cccc(Cl)c3)n2c1,-4,-47,-7,-11,-16,.,.
Nc1cc(S(=O)(=O)N2CCCCC2)ccc1Oc1ccc(Cl)cc1,0,20,1,6,8.8*,17,11*
O=C(C[n+]1ccc(C(=O)N/N=C/c2ccc(Br)cc2)cc1)c1ccccc1,-2,-19,-19,-19,-8,.,.
O=C(CCCOC(=O)c1ccc(O)cc1O)c1ccc(Br)cc1,0,8,2,-1,11*,13,10*
COc1cccc(CNC(=O)CCS(=O)(=O)c2ccc3c(c2)NC(=O)CS3)c1,0,1,3,-1,8.7*,-9,0
O=C(CN1c2ccccc2Sc2ccccc21)N/N=C/c1ccc([N+](=O)[O-])cc1,0,15,4,1,13*,29*,17*
SMILES,proKLK7 act,ADAM10 inh,PLCg1 inh,PLC-beta3 inh,ADAM17 inh,ADAM10 counter,ADAM17 confirm
Cc1nc(N2CCOCC2)c2c(C)c(C(=O)Nc3ccccc3C(F)(F)F)sc2n1,1,-29,-16,-30,-12,.,.
CCO[C@H]1OC(C(=O)NCc2nc3ccccc3[nH]2)=C[C@@H](c2csc3ccccc23)[C@@H]1CCCO,0,12,2,2,12*,6,6
COC(=O)c1sccc1NC(=O)Cc1ccc(OC)cc1,0,2,-1,1,0,.,.
CC(C)(C)NC(=O)NC(=O)COC(=O)CCCc1c[nH]c2ccccc12,0,17,6,4,12*,13,8
CSc1nnc([C@H](Cc2c[nH]c3ccccc23)NC(=O)OC(C)(C)C)o1,0,0,3,-6,0,.,.
CCC(=O)Nc1sc2c(c1C(=O)OC)CCN(Cc1ccccc1)C2,2,-7,-3,-5,-3,.,.
CC(C)CC1C(=O)N(Cc2cn(CCC3OCCCO3)nn2)CCS(=O)(=O)N1Cc1ccc(-c2ccc(Cl)cc2)cc1 (stereo unspecified),0,-17,0,3,2,.,.
c1ccc(CCNc2ccc3ncc(-c4cccc5ccccc45)n3n2)nc1,-13,-300,-132,-189,-96,.,.
COC(=O)c1ccc(CSc2nc3ccccc3c(=O)n2-c2ccc(OC)c(OC)c2)o1,-2,8,-6,-8,-1,.,.
CCOC(=O)c1c(C)[nH]c(C)c1C(=O)COC(=O)/C=C/c1cccc(C(F)(F)F)c1,0,11,0,0,12*,27*,15*
C[C@@H](NC(=O)c1nc[nH]c1C(=O)N1CCc2ccccc2C1)c1ccccc1,1,7,5,-1,9.0*,-4,-3
COc1ccc(CN(C(=O)c2nsc(Cl)c2Cl)C(C(=O)NC2CCCC2)c2ccc(C)cc2)cc1 (stereo unspecified),-1,13,2,4,10*,14,14*
CCOC(=O)C1C2C=CC3(CN(c4cccc(Cl)c4)C(=O)C13)O2 (stereo unspecified),0,-8,0,1,-3,.,.
Cc1sc2nc(SCC(=O)OC(C)C)n(C)c(=O)c2c1C,-1,-5,8,-1,15*,-6,-1
CCOc1ccc(NS(=O)(=O)c2cc(Cl)ccc2OC)cc1,0,14,5,9,12*,12,7
CS(=O)(=O)NCc1nnc(SCC(=O)NC2CCCCC2)n1-c1ccc(F)cc1,0,10,2,9,9.1*,-1,5
CN(Cc1ccc(F)cc1)C(=O)c1cccc(OCc2ccccc2)c1,1,13,6,1,8.7*,7,12*
